Assay [1] can be described thus: inhibitors of TNFa-induced NFkB p65 translocation, primary screen, imaging, HUVEC, MLSMR starter and 10KST1 sets (AID 438;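 active = inhibition above 20% together with a positive visual image hit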;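 also: compound added about 3h40 before a 20 min TNFalpha stimulation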;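 as to inhibition: signal is the nuclear over cytoplasmic p65 intensity ratio per well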). Particulars: HUVEC TNFa-induced p65 nuclear translocation; cell count: measured here: nuclei count (cytotoxicity indicator), at 2.08 µM; inhibition: at 2 µM, stronger effect = higher value, 0% TNFa-plus-vehicle, 100% no-TNFa wells.
Assay [2] is described as follows: reduction of polyQ htt aggregates in cells – imaging, exon1htt(103Q)mCFP cells, high-content imaging, primary screen (AID 483;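 active = visual image review flags a hit and inhibition of aggregation exceeds 20%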;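 also: compound exposure lasted 3 days before fixation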;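 as to nuclei count: percent of the per-plate median nuclei count of sample wells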). Particulars: exon1htt(103Q)mCFP cell line, aggregate imaging, at 2 µM; inhibition of aggregation: stronger effect = higher value; nuclei count: measured here: cell count, toxicity.
A short description of assay [3]: endothelial E-selectin expression blockers – imaging, HUVEC, immunofluorescence, MLSMR starter and 10KST1 sets, primary screen (AID 487;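 active = visually confirmed hit in the image check and inhibition above 20%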;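 as to inhibition: signal is fraction of cell area covered by stained E-selectin grains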;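 as to nuclei count: 100% = median nuclei count of all wells on the same plate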). Particulars: HUVEC TNFalpha-induced E-selectin immunofluorescence imaging, at 2 µM; inhibition: stronger effect = higher value; nuclei count: measured here: cell number, toxicity.
The target of assay [4] is Voltage-gated potassium channel subunit beta-2 (Rattus norvegicus) (UniProt P62483). As to the kind of experiment: inhibitors of rat Kvbeta2 reductase activity – biochemical, NADPH fluorescence, primary screen (AID 622;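 active = fluorescence slope higher than the sample average by over 3 SD, cut at about -0.22 in these data, passing the limit was not always enough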;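 also: slope of raw intensity against log time taken from 70 to 1610 s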). As to conditions: recombinant KvBeta, 4-cyanobenzaldehyde reduction, at 10 µM, stronger effect = higher value.
For assay [5] the target is unchanged. As to the kind of experiment: enhancers of rat Kvbeta2 NADPH turnover – biochemical, NADPH fluorescence, primary screen (AID 623;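 active = NADPH fluorescence slope more negative than the mean of all samples by about 3 SD, 99.7% confidence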;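 also: fluorescence intensity change per second fitted from 20 to 320 s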). As to conditions: Recombinant KvBeta, NADPH fluorescence decrease slope, 10 min; at 10 µM; stronger effect = lower value.
Assay [6] concerns the target Alpha-2C adrenergic receptor (Homo sapiens) (UniProt P18825). As to the kind of experiment: compounds altering alpha2C-coupled GIRK flux – cell-based, HEK293 alpha2C/GIRK1/2, thallium flux, primary screen (AID 624).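 Also: slope of fluorescence ratio to pre-addition baseline per second over 15 to 24 s.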 As to conditions: thallium flux BTC fluorescence, at 10 µM, actives lie on both sides.
Assay [7] can be described thus: blockers of RIG-like receptor reporter activation – cell-based, Sendai virus stimulus, luciferase, 10K MLSCN set, TLR/RLR signaling modifier project, primary screen (AID 602276;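 active = inhibition at or above 50% at 10 µM; inactive = inhibition below 50%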;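 also: firefly luciferase from ISG56 promoter only with Renilla not read in this screen; 0% = Sendai virus plus DMSO and 100% = medium plus DMSO without virus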). Particulars: HEK293 RL24 IRF3 luciferase reporter, at 10 µM, stronger effect = higher value. In general terms: Reporter assays use an easily measured gene product as a stand-in for the process of interest.

The nature of assay [8]: TLR3 IRF3 reporter activation blockers – cell-based, poly I:C stimulus, luciferase, 10K MLSCN set, primary screen (AID 602277;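 active = inhibition of the reporter signal at or above 50%; inactive = inhibition below 50%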). As to conditions: HEK293-TLR3 RL24 IRF3 luciferase reporter, at 10 µM, stronger effect = higher value.

The source made the active and inactive calls.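 The calls were made as follows, unless noted: active = fluorescence slope after compound addition differing from the mean of all screened samples at 99.7% confidence, in either direction; inactive = the rest.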

Alpha-2C adrenergic receptor (Homo sapiens), sequence (P18825 whole entry, looked up): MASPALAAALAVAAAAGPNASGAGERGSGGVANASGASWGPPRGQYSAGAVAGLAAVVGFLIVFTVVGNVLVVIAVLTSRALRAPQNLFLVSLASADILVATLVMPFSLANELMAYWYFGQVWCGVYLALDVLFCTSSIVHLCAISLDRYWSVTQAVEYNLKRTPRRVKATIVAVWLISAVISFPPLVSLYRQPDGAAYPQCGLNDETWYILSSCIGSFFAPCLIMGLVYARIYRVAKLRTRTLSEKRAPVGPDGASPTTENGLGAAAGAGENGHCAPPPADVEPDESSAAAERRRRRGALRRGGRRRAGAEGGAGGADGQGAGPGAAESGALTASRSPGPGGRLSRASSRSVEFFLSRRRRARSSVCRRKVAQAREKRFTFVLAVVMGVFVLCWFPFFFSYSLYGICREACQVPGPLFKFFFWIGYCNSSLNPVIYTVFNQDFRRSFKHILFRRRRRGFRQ
Voltage-gated potassium channel subunit beta-2 (Rattus norvegicus), sequence (P62483 whole entry, looked up): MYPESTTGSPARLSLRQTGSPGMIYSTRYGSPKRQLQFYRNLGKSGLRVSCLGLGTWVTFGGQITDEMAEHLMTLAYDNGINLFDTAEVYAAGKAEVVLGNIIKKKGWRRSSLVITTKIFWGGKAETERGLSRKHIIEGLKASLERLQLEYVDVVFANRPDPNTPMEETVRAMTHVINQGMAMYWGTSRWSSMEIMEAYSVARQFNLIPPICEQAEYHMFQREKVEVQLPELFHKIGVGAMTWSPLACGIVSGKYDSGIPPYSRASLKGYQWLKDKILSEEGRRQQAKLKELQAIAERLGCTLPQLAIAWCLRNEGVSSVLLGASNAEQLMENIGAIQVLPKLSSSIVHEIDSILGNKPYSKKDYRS

Consider `Cn1c(=O)[nH]c(=O)c2c1nc(NC1CCCCC1)n2CC(=O)NC1CCCCC1`, for which, in assay [1], the cell count came out at 751. The inhibition (commonly the change of the read-out against control, counted positive when it falls) in assay [1] is -14.7% (inactive); in assay [3] it was 10.2% (inactive); in assay [7], 18.1% (inactive); in assay [8], 21.1% (inactive). Also, in assay [2], the inhibition of aggregation is 12.1% (inactive). Also, the nuclei count is 90.9% in assay [2] and 105% in assay [3]. Moreover, in assay [4], the fluorescence slope was -0.4 (inactive). Besides, the NADPH fluorescence slope in assay [5] was 8.4e-06 (inactive). Also, the slope in assay [6] is 0.00653 (inactive).
On to `Cc1cc(=O)[nH]c(=S)n1-c1ccccc1`, for which the cell count in assay [1] is 656. Further, the inhibition in assay [1] was 7.7% (inactive); in assay [3] it was 23.3% (inactive); in assay [7] it was 15.3% (inactive); in assay [8] it was 23.5% (inactive). Also, the inhibition of aggregation in assay [2] was 5.6% (inactive). Besides, the nuclei count in assay [2] and in assay [3] was 103% throughout. Besides, the fluorescence slope in assay [4] was -0.564 (inactive). Moreover, in assay [5], the NADPH fluorescence slope is -3e-05 (inactive). Besides, the slope in assay [6] is 0.00585 (inactive).
Consider `Cc1nc(NCc2ccc3c(c2)OCO3)c2oc3ccccc3c2n1`, for which the cell count in assay [1] is 292. Besides, the inhibition in assay [1] was 12.8% (inactive); in assay [3], 44.7% (inactive); in assay [7], 4.64% (inactive); in assay [8], -12% (inactive). In addition, the inhibition of aggregation in assay [2] is -3.5% (inactive). In addition, the nuclei count in assay [2] came to 105%; in assay [3], 101%. Besides, in assay [4], the fluorescence slope is -0.516 (inactive). The NADPH fluorescence slope in assay [5] is 2.5e-05 (inactive). The slope in assay [6] was 0.00488 (inactive).
Consider `O=C(c1ccc(-c2ccccc2)cc1)N1CCC(C(=O)N2CCCC2)CC1`, for which the cell count in assay [1] came out at 237. In addition, the inhibition is -4.7% (inactive) in assay [1], -17.6% (inactive) in assay [3], 16% (inactive) in assay [7] and 8.25% (inactive) in assay [8]. Also, in assay [2], the inhibition of aggregation was 0.5% (inactive). Also, the nuclei count in assay [2] turned out to be 91.7%; in assay [3], 101%. For the same molecule, the fluorescence slope in assay [4] was -0.388 (inactive). Moreover, the NADPH fluorescence slope in assay [5] is -5.3e-05 (inactive). Moreover, in assay [6], the slope is 0.00472 (inactive).
Turning to `COc1cccc(C(=O)CN2CCC(NC(=O)NC3CCCCC3)CC2)c1`, in assay [1], the cell count was 513. Further, the inhibition is -25.5% (inactive) in assay [1], -26.9% (inactive) in assay [3], 7.64% (inactive) in assay [7] and -12.8% (inactive) in assay [8]. For the same molecule, the inhibition of aggregation in assay [2] was 10.5% (inactive). Moreover, the nuclei count in assay [2] came out at 51.6%; in assay [3], 114%. The fluorescence slope in assay [4] was -0.393 (inactive). Further, the NADPH fluorescence slope in assay [5] was -3.8e-05 (inactive). Besides, in assay [6], the slope was 0.00349 (inactive).
`O=C(O)CC1NC(=O)N(c2ccccc2)C1=O` (centres undefined): in assay [1], the cell count turned out to be 540. In addition, the inhibition in assay [1] was -4.6% (inactive); in assay [3] it was -106% (inactive); in assay [7], 16.4% (inactive); in assay [8], 21.9% (inactive). For the same molecule, the inhibition of aggregation in assay [2] is 5.1% (inactive). The nuclei count in assay [2] came out at 95.5%; in assay [3], 114%. For the same molecule, in assay [4], the fluorescence slope was -0.599 (inactive). In assay [5], the NADPH fluorescence slope is 1.8e-06 (inactive). Further, in assay [6], the slope was 0.00411 (inactive).
Regarding `CSc1nc2ccccc2c(=O)n1N`, the cell count in assay [1] came out at 618. In addition, the inhibition is 7.8% (inactive) in assay [1], 28.4% (inactive) in assay [3], 13% (inactive) in assay [7] and 19% (inactive) in assay [8]. Moreover, the inhibition of aggregation in assay [2] was 12.4% (inactive). Also, the nuclei count in assay [2] is 90.5%; in assay [3], 84.2%. The fluorescence slope in assay [4] is -0.404 (inactive). In assay [5], the NADPH fluorescence slope is -1.3e-05 (inactive). In assay [6], the slope was 0.00832 (inactive).
Regarding `COC(=O)CSc1ncccc1-c1nc2ccccc2[nH]1`, the cell count in assay [1] came to 473. For the same molecule, the inhibition was -4.5% (inactive) in assay [1], -48.5% (inactive) in assay [3], -16.6% (inactive) in assay [7] and -32.8% (inactive) in assay [8]. Besides, the inhibition of aggregation in assay [2] was -2% (inactive). The nuclei count in assay [2] turned out to be 111%; in assay [3] it was 99.2%. Also, in assay [4], the fluorescence slope was -0.512 (inactive). Also, the NADPH fluorescence slope in assay [5] is 3.1e-05 (inactive). Further, the slope in assay [6] is 0.00493 (inactive).
With `CCOC(=O)C1CN(S(=O)(=O)c2ccc(C)cc2)CCN1S(=O)(=O)c1ccc(C)cc1` (centres undefined), the cell count in assay [1] is 339. Also, the inhibition was 3.3% (inactive) in assay [1], -114% (inactive) in assay [3], 8.55% (inactive) in assay [7] and 11% (inactive) in assay [8]. In addition, in assay [2], the inhibition of aggregation was -36.8% (inactive). Besides, the nuclei count in assay [2] is 117%; in assay [3] it was 122%. Also, the fluorescence slope in assay [4] was -0.591 (inactive). Moreover, the NADPH fluorescence slope in assay [5] was 3.6e-05 (inactive). Also, the slope in assay [6] was 0.00631 (inactive).
In the case of `O=C1NC2(Nc3ccccc31)C(=O)Nc1ccccc12` (centres undefined), the cell count in assay [1] is 361. In addition, the inhibition in assay [1] is -4.3% (inactive); in assay [3], -129% (inactive); in assay [7] it was 13.7% (inactive); in assay [8], 37.4% (inactive). The inhibition of aggregation in assay [2] is 6.1% (inactive). Besides, the nuclei count turned out to be 102% in assay [2] and 106% in assay [3]. Moreover, the fluorescence slope in assay [4] is -0.355 (inactive). Besides, in assay [5], the NADPH fluorescence slope is -4.5e-06 (inactive). Moreover, the slope in assay [6] is 0.00484 (inactive).
For the molecule `CC(=O)c1ccc(OC(=O)c2cccs2)cc1`, the cell count in assay [1] is 305. For the same molecule, the inhibition in assay [1] was 3.8% (inactive); in assay [3], -41.6% (inactive); in assay [7], -3.03% (inactive); in assay [8] it was 22.4% (inactive). The inhibition of aggregation in assay [2] is -6.3% (inactive). Besides, the nuclei count in assay [2] was determined as 99.1%; in assay [3] it was 105%. For the same molecule, the fluorescence slope in assay [4] was -0.498 (inactive). Besides, the NADPH fluorescence slope in assay [5] is -1.8e-05 (inactive). In addition, in assay [6], the slope is 0.00631 (inactive).
For the molecule `O=C(Cn1c(-c2cncs2)nc2ccccc21)NC1CCCC1`, the cell count in assay [1] is 700. For the same molecule, the inhibition in assay [1] was -12.4% (inactive); in assay [3], -9.6% (inactive); in assay [7], 0.467% (inactive); in assay [8] it was 16.2% (inactive). The inhibition of aggregation in assay [2] was 0% (inactive). For the same molecule, the nuclei count in assay [2] stood at 114%; in assay [3] it was 109%. The fluorescence slope in assay [4] is -0.31 (inactive). The NADPH fluorescence slope in assay [5] is -4.5e-05 (inactive). Moreover, the slope in assay [6] is 0.00471 (inactive).
With `N#Cc1cnc(SCC(=O)c2ccccc2)nc1N`, the cell count in assay [1] came to 682. Also, the inhibition in assay [1] was -10.7% (inactive); in assay [3], -20.8% (inactive); in assay [7] it was 4.13% (inactive); in assay [8], -24.8% (inactive). Also, in assay [2], the inhibition of aggregation was 8.2% (inactive). Besides, the nuclei count in assay [2] is 63.1%; in assay [3] it was 120%. Besides, the fluorescence slope in assay [4] was -0.402 (inactive). Further, the NADPH fluorescence slope in assay [5] was -2.9e-05 (inactive). For the same molecule, the slope in assay [6] was 0.00488 (inactive).
On to `Cc1cccc(N2CCN(C(=O)CCn3c(=S)[nH]c4cc5c(cc4c3=O)OCO5)CC2C)c1` (centres undefined), for which the cell count in assay [1] was 488. Also, the inhibition in assay [1] is 3% (inactive); in assay [3] it was -1.8% (inactive); in assay [7] it was 9.48% (inactive); in assay [8], 38.2% (inactive). Further, in assay [2], the inhibition of aggregation was -4.6% (inactive). Further, the nuclei count was 112% in assay [2] and 97.2% in assay [3]. Also, in assay [4], the fluorescence slope is -0.614 (inactive). Also, the NADPH fluorescence slope in assay [5] is -2.6e-05 (inactive). The slope in assay [6] was 0.00669 (inactive).

The values above are taken from PubChem BioAssay.
